From PubChem BioAssay AID1497 (Sanford-Burnham Center for Chemical Genomics, 2009)
Hit rate of the full screen: of about 93,000 compounds, about 500 (0.54%) were called active.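 Rule for the calls: active = primary inhibition of 50% or more at 10 µM, then 40% or more on retest; inactive = the rest.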 For the sample, actives were picked, then their nearest neighbours and some compounds at random.

Target: Integrin beta-2 (Homo sapiens) + Integrin alpha-M (Homo sapiens) (UniProt P05107+P11215)
Experiment: antagonists of integrin CD11b/CD18-fibrinogen binding – K562 cells, luminescence, primary screen (AID 1497)
Settings: K562 CD11b/CD18 adhesion to fibrinogen, ATPlite luminescence; at 10 µM; active compounds read high; Mn2+ added to activate the integrin

Chain of Integrin beta-2 (Homo sapiens) + Integrin alpha-M (Homo sapiens) (P05107 whole entry, looked up, other chains not shown): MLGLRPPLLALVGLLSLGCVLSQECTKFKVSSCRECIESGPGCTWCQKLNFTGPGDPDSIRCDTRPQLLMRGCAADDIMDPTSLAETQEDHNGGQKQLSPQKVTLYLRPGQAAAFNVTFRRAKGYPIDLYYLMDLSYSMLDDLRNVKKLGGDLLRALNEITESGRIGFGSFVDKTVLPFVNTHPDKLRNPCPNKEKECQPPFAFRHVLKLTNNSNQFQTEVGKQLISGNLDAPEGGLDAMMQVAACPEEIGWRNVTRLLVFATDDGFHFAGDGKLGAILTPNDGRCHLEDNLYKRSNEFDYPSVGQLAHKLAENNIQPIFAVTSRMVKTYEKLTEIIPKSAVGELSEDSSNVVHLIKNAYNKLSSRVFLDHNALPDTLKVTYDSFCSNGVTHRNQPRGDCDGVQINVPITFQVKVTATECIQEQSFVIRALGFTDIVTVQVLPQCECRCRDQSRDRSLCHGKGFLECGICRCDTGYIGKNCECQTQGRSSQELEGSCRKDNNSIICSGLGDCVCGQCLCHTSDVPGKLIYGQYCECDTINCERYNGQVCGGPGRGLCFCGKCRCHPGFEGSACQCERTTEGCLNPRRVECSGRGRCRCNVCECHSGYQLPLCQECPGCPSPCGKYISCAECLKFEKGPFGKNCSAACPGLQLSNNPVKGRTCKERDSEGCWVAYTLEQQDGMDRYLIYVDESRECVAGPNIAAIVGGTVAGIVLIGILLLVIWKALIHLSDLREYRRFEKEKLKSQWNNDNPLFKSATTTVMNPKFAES

inhibition, active:
Cc1cc2ncn(CCCCOc3ccccc3)c2cc1C 63.9%
Cc1ccc(S(=O)(=O)C(C#N)c2nc3ccccc3nc2N2CCCC2)cc1C (stereo not given) 63.1%
Cc1nc(CNS(=O)(=O)c2ccc(Oc3ccccc3)cc2)cs1 91.7%
Cc1c(C(=O)OC(C)C)sc(NC(=O)c2cccnc2)c1C#N 86%

inhibition, inactive:
CC1CCN(c2ccc(C(=O)NCc3ccc4c(c3)OCO4)cc2[N+](=O)[O-])CC1 6.9%
CCC(=O)Nc1ccc2c(c1)nc(CCN1CCN(C)CC1)n2C 3.3%
CSCC[C@H](NC(=O)OC(C)(C)C)C(=O)N/N=C/c1cc2ccc(C)cc2nc1Cl 23.4%
O=C(NCCN1CCOCC1)c1cc(Sc2cccc(Cl)c2)nc2ccccc12 4.4%
CC(C)[C@H](NC(=O)c1ccc(F)cc1)C(=O)OCC(=O)NC(=O)c1cccn1C -23.1%
COc1ccc(CCNC(=O)CCn2c(=O)oc3ccccc32)cc1OC -58.2%
CC(C)(C)NC(=O)COC(=O)c1cc(Br)ccc1Cl 12.8%
Cc1[nH]c2ccccc2c1/C=N/NC(=O)CNC(=O)c1ccc2c(c1)OCO2 -16%
Nc1nnc(SCC(=O)Nc2ccc3nc(SCC(=O)Nc4ccccc4)sc3c2)s1 74%
CCCCC1N2CC3([N+](=O)[O-])CN1CC([N+](=O)[O-])(C2)C3(C)C (stereo not given) -3.2%
COc1ccc(NC(=O)c2ccc(OC)cc2)cc1 -5.7%
Cc1ccc(NC(=S)N2CCN(c3ncccn3)CC2)cc1C -4.4%
Cc1cc(SCC(=O)NCCN2C(=O)CSC2=O)nc2ccccc12 13%
Cc1nnc(NC(=O)Nc2ccc(Cl)c(Cl)c2)s1 37%
Oc1c(Br)cccc1/C=N/Nc1c(F)c(F)c(F)c(F)c1F 99.8%
CCCCCCCCC(=O)NCCOc1ccccc1 2.8%
Cc1ccc(/C=N/NC(=O)CNC(=O)COc2ccccc2)o1 -10.5%
CCOc1ccc(NC(=O)c2ccccc2NS(C)(=O)=O)cc1 -19.4%
Cc1ccc(S(=O)(=O)Nc2nc3ccccc3nc2N2CCc3ccccc3C2)cc1 71.6%
Cc1ccc(NC(=O)c2sc3nc(N)c(C#N)cc3c2N)cc1 10.7%
Cc1ccc(Nc2nc(-c3sc(NC(=O)c4ccccc4)nc3C)cs2)cc1 16.8%
Cc1ccc(NC(=O)NC(=O)CSc2nnc(-c3ccc(OC(F)F)cc3)n2N)c(C)c1 2.1%
Cc1[nH]n(-c2cccc(Cl)c2)c(=O)c1/C=N/n1c(C)nc2ccccc2c1=O 16.1%
O=C(Cc1ccc(-c2ccccc2)cc1)NC(c1ccccc1)c1ccccc1 -18.2%
COc1ccc(OC)c(/C=C/C(=O)OCC(=O)Nc2ccc3c(c2)OCCO3)c1 24.4%
CC(=O)Nc1ccc(S(=O)(=O)Nc2nc(-c3ccc(C(C)(C)C)cc3)cs2)cc1 0.9%
Cc1nn(-c2ccccc2)c(C)c1/C=C/C(=O)OC(C)C(N)=O (stereo not given) -9.1%
Nc1nc(CC(=O)CSc2ccc(Cl)cc2)nc(Nc2ccc(F)cc2)n1 -3.1%
COC(=O)c1ccc(NC(=O)CSc2nncc3ccc(OC)c(OC)c23)cc1 -5.7%
COc1cc(OC)c(C(=O)OC(C)C(=O)Nc2cc(C(F)(F)F)ccc2Cl)cc1OC (stereo not given) 26.7%
Cc1ccccc1C(CC(=O)c1cccs1)C(C#N)C#N (stereo not given) -1.8%
Cc1ccc(CSCC(N)C(=O)O)cc1 (stereo not given) -2%
COC(=O)C(NC(=O)c1ccc(OC)cc1)(Nc1ncc(S(=O)(=O)c2ccc([N+](=O)[O-])cc2)s1)C(F)(F)F (stereo not given) 47.7%
CCn1c(SCC(=O)Nc2ccc(C)cc2)nc2nc3c(cc2c1=O)CCCC3 2.8%
O=C(Cc1coc2ccc3ccccc3c12)NCc1cccs1 -3.3%
Cc1cccc(NC(=O)Cn2c(=O)n(Cc3ccccc3)c(=O)c3c(C)c(C)sc32)c1 -17.5%
COC(=O)c1ccc(C(=O)OC)c(NC(=S)N2CCN(c3cc(Cl)ccc3C)CC2)c1 5.6%
CCN(/N=C/c1ccc(N(C)C)cc1)c1nc2ccccc2[nH]1 15%
O=C(NCC1CCCO1)/C(=C/c1ccc(Cl)cc1)NC(=O)c1ccccc1 (stereo not given) 2.4%
COc1cccc(-c2nc3cc(C)ccc3o2)c1 21%
O=C(Oc1ccc([N+](=O)[O-])cc1)c1ccc(Cl)c(S(=O)(=O)N2CCCCC2)c1 8.6%
